Data on 78 compounds can be found in PubChem BioAssay AID588342 (National Center for Advancing Translational Sciences (NCATS), 2011).

The campaign covered roughly 360,000 compounds. About 25,000 (6.9%) were called active. Another 9% or so got no clear call; they are omitted. Many of the other results were omitted from the sample, so actives are more common in it than they were. Values without a mark were called inactive. The call rests on the fitted dose curve; in most records, active means well fitted inhibition curve with a large enough effect; inconclusive means small, poorly fitted or top-dose-only effect; inactive means flat fitted curve, though single readings scatter.
Potency means the concentration at half of the fitted maximal effect.

Sequence of Luciferin 4-monooxygenase (Photinus pyralis) (P08659 whole entry, looked up): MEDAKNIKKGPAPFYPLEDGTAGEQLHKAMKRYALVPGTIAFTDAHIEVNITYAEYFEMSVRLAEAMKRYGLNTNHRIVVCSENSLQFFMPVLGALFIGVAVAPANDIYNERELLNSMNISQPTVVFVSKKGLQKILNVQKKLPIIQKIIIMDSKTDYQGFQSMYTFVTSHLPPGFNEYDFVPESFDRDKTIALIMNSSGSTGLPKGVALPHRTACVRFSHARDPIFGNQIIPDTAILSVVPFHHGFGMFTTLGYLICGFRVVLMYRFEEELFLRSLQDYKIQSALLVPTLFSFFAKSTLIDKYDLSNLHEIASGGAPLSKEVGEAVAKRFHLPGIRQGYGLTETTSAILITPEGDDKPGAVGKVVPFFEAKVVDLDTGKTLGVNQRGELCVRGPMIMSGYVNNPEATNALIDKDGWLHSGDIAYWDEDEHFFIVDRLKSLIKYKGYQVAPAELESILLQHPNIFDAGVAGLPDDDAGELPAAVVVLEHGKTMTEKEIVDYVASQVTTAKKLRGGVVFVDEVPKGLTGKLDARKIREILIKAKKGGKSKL

The experiment concerns the target Luciferin 4-monooxygenase (Photinus pyralis) (UniProt P08659). The experiment is described as follows: qHTS profiling assay for firefly luciferase inhibitor/activator using purifed enzyme and Km concentrations of substrates (counterscreen for miR-21 project). Further: nearly all actives have a fitted effect of over 55% in size.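 On activity change, negative = inhibition: plate controls were vehicle for no effect and reference inhibitor for full effect.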 The conditions noted are these: purified FLuc, luminescence inhibition; series mostly up to 57.5 µM; activity change, negative = inhibition: at the top concentration. An outline of the steps:
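Purified P. pyralis luciferase, 10 nM final, with Km-level 10 uM D-luciferin and 10 uM ATP in 50 mM Tris acetate pH 7.5, 10 mM Mg acetate, 0.01% Tween-20, 0.05% BSA; 6-point qHTS titration about 60 µM downward; luminescence read.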
Consider `Cc1ccccc1NC(=O)c1c(NC(=O)c2ccccc2F)sc2c1CCC(C)C2` (stereo not drawn), for which the “activity change, negative = inhibition” value was -1.42%. Still for that read-out and setting: then `COC(=O)c1sccc1S(=O)(=O)N(CC(=O)Nc1ccc(C)c(F)c1)c1ccc(C)c(C)c1`, with -5.87%; and `Cc1cnc(NC(=O)C2CCCC2)s1`, with -1.27%; and `Cc1nnc(SCc2cc(=O)c3cc(F)ccc3[nH]2)n1C`, with -1.2%. The same measure, in the same setting: the same measure for `COc1ccccc1CNC(=O)c1ccc(-n2c(C)cc3c2CCCC3)cc1`: -0.838%.

`Cc1ccc(Oc2nc(-c3ccccn3)nc3ccccc23)cc1`: the “activity change, negative = inhibition” value was -19.9%. Same read-out and setting: the same measure for `CCOc1ccc(CC(=O)NCCc2csc3nc(-c4ccccc4F)nn23)cc1`: -11%.

`O=C(c1nnc(-c2ccc(Cl)cc2)o1)C1CCCC1`: the Potency was 5.36 µM (active). The same measure, in the same setting: then `O=C(Nc1ccc2c(c1)OCCO2)c1ccc(Cl)c(S(=O)(=O)N2CCCCC2)c1`, with 13.5 µM (active). On to `O=C(Nc1cccc2ccccc12)c1onc2c1CCCC2`, for which the Potency was 8.49 µM (active). On to `O=C(O)/C=C/c1cn(-c2ccccc2)nc1-c1cccs1`, for which the Potency was 21.3 µM (active). For `O=C(Nc1ccccc1C(=O)N1CCCCC1)c1ccco1`, the “activity change, negative = inhibition” value was 2.11%. Same read-out and setting: then `COc1cc(OC)c(N2CC(C(=O)Nc3cc(Cl)ccc3N3CCOCC3)CC2=O)cc1Cl` (stereo not drawn), with -1.25%; and `O=C(Cc1ccccc1)Nc1ccc(NC(=O)c2cccnc2)cc1`, with -2.2%; and `S=C(Cc1ccc(Cl)cc1)N1CCOCC1`, with -1.16%. The same measure, in the same setting: the same measure for `Cc1ccc(OC(=O)c2ccccc2C(=O)OCC(F)(F)C(F)F)cc1`: -16.5%.

Regarding `O=C(CC(=O)N/N=C\c1cccc(Cl)c1Cl)NCc1ccccc1`, the “activity change, negative = inhibition” value was -0.0161%. Take `C[C@H](NC(=O)c1ccccc1)C(=O)OCC(=O)c1c[nH]c2ccccc12`: the “activity change, negative = inhibition” value was -19.2%. With `OCCCN1c2ccccc2Nc2nnc(-c3ccccc3)cc21`, the Potency was 1.9 µM (active). On to `CSc1ccc(CCNC(=O)c2ccc3c(c2)nc2n3CCOC2)cc1`, for which the “activity change, negative = inhibition” value was -18.1%.

For `COc1cc(C(c2c(NC(=O)c3ccco3)sc(C)c2C)N2CCOCC2)cc(OC)c1OC` (stereo not drawn), the “activity change, negative = inhibition” value is -0.244%.

Take `O=C(Nc1ccc(S(=O)(=O)Nc2nccs2)cc1)c1cc(-c2ccncc2)nc2ccccc12`: the “activity change, negative = inhibition” value is -10.6%. On the same count and under the same terms, then `Cc1ccc(S(=O)(=O)NCCC(=O)NC2CCN(Cc3ccccc3)CC2)cc1`, with 4.15%; and `O=C(NCc1ccco1)c1cccn2c(=O)c3c4c(sc3nc12)CCCC4`, with -11.7%; and `COC(=O)c1cccc(C(=O)N2CCCC(Nc3ccc4c(c3)OCCO4)C2)c1` (stereo not drawn), with -1.7%. With `Cc1ccc(C(=O)Nc2ccc3c(c2)OCO3)cc1S(=O)(=O)N1CCCCC1`, the Potency was 16.9 µM (active). In the case of `O=C(Nc1ccccc1C(=O)Nc1ccncc1)c1ccc([N+](=O)[O-])cc1`, the Potency is 19 µM (active). Regarding `Cc1noc(C)c1-c1ccc2ncnc(NC(C)c3ccco3)c2c1` (stereo not drawn), the “activity change, negative = inhibition” value was 1.6%. With `CC(C)C(=O)OCC(=O)Nc1ccc2c(c1)CCC2`, the Potency was 19 µM (active). For `O=C(/C=C/c1ccccc1[N+](=O)[O-])OC1CCCCC1=O` (stereo not drawn), the Potency is 15.1 µM (active). As for `COc1ccc(Br)cc1CN1CCN(C(=O)c2cccc(OC)c2OC)CC1`, the “activity change, negative = inhibition” value is 5.02%.

As for `COC(=O)c1ccc(S(=O)(=O)N2CCc3ccccc3C2)cc1`, the “activity change, negative = inhibition” value was 1.73%. On the same count and under the same terms, the same measure for `CCOC(=O)C1CCCN(CCSc2ccc(C)cc2)C1` (stereo not drawn): 0.266%; for `CCOc1ccc2nc(N3CCC(C(=O)Nc4cc(C)ccc4C)CC3)sc2c1`: -11.9%; for `COc1ccc(C(=O)NCC2CCCCC2)cc1S(=O)(=O)N1CCCC1`: -4.76%. As to `CCn1c(COc2c(C)cccc2C)nnc1SCc1nc2ccccc2c(=O)[nH]1`, the “activity change, negative = inhibition” value is 7.76%. On to `Cc1ccccc1CNC(=O)CSc1nnc(C)c2c(C)n(-c3ccccc3)nc12`, for which the “activity change, negative = inhibition” value is -17%. As for `Cc1cc(-c2n[nH]c(=S)n2/N=C/C(Br)=C/c2ccccc2)n[nH]1`, the “activity change, negative = inhibition” value was -6.14%. The same measure, in the same setting: the same measure for `CCN(CC)CCNc1ncnc2c1cnn2-c1cc(Cl)ccc1C`: -3.56%. Regarding `CCc1nn(CC(=O)Nc2cccc(C)c2C)c(=O)c2cc3sccc3n12`, the “activity change, negative = inhibition” value is -8.3%. Still for that read-out and setting: then `Cc1noc(NS(=O)(=O)c2ccc(NC(=O)C34CCC(CC3)C4)cc2)c1C`, with 0.134%. On the same count and under the same terms, the same measure for `COc1cccc(NC(=O)N(Cc2cn(C)c3ccccc23)C2CCCCCC2)c1`: 4.23%; for `Cc1ccc(S(=O)(=O)NCCc2nnc3ccc(SCc4cccnc4)nn23)cc1`: -0.515%. As to `COc1ccc(NC(=O)COC(=O)c2ccncc2)c(OC)c1`, the “activity change, negative = inhibition” value was -0.378%. As for `Cc1cc(=O)oc2ccc(OCC(=O)O)cc12`, the “activity change, negative = inhibition” value is 5.63%. In the case of `CCOc1ccc(OCc2ccc(C(=O)N(C)c3ccccc3)o2)cc1`, the “activity change, negative = inhibition” value was -13.9%. The same measure, in the same setting: the same measure for `CCOC(=O)N/N=C/c1cccnc1`: 6.17%. For `O=C(NCCc1cccc(F)c1)C1CCCN(c2nc3ccccc3s2)C1` (stereo not drawn), the “activity change, negative = inhibition” value was -1.62%. The same measure, in the same setting: then `COc1ccc(C)cc1NC(=O)C(=O)NCCc1sc(-c2cccc(C)c2)nc1C`, with 1.25%. With `COc1ccc(-n2nc(C(=O)NCC(=O)N3CCC(C(N)=O)CC3)c3ccccc3c2=O)cc1OC`, the Potency was 12 µM (active). Consider `CCN(C(=O)Cn1cc(S(=O)(=O)N2CCN(c3ccccc3F)CC2)c2ccccc2c1=O)c1ccc(C)c(C)c1`, for which the “activity change, negative = inhibition” value is -4.46%. Consider `Cc1csc(NC(=S)Nc2cccc(Cl)c2)n1`, for which the Potency was 4.78 µM (active).

Turning to `COc1ccccc1Nc1nnc(SC(C)C(=O)NC2CC2)s1` (stereo not drawn), the “activity change, negative = inhibition” value is 3.74%. Same read-out and setting: then `COc1cc(C(=O)N(Cc2ccc(C(C)C)cc2)C2CCS(=O)(=O)C2)cc(OC)c1OC` (stereo not drawn), with -0.151%; and `COc1ccc(C(=O)C2CCCN(S(=O)(=O)c3cccc(C)c3)C2)c(C)c1` (stereo not drawn), with 5.75%; and `COc1ccc(Oc2coc3cc(OC(=O)c4cncc(Br)c4)ccc3c2=O)cc1`, with -0.0286%. The same measure, in the same setting: then `CCN(C(=O)COC(=O)c1c(C)nn(-c2ccccc2)c1Cl)c1c(N)n(Cc2ccccc2)c(=O)[nH]c1=O`, with -0.736%; and `O=C(Nc1cccc(-n2cnnn2)c1)c1cccnc1`, with -1.84%; and `O=C(C1CCN(CC2CCCCC2)CC1)N1CCCC1`, with 6.5%.

Consider `Nc1nc(SCC(=O)NCCN2CCOCC2)nc2sc3c(c12)CCC3`, for which the “activity change, negative = inhibition” value was -15.9%. On the same count and under the same terms, the same measure for `Cc1cc(Cl)ccc1C(=O)C1CCCN(C(=O)c2nonc2C)C1` (stereo not drawn): 0.226%; for `COc1cccc(C(=O)OCC(=O)c2[nH]c(C)c(C(C)=O)c2C)c1`: 3.9%. Regarding `O=C(c1cc(-c2ccc(Cl)cc2)on1)N1CCN(c2ccccc2)CC1`, the Potency is 10.7 µM (active).

On to `COc1ccc(OCc2cccc(C(=O)N3CCCC3)c2)cc1`, for which the Potency was 8.49 µM (active). As to `O=C(O)/C=C\C(=O)Nc1ccc(OCc2ccccc2)cc1`, the Potency was 19 µM (active). Take `COC(=O)/C=C/C(=O)NCc1ccco1`: the “activity change, negative = inhibition” value is -0.0929%. Same read-out and setting: then `CC(=O)Nc1ccc(NC(=O)COc2ncnc3ccccc23)cc1`, with 2.39%. For `CCCN(C(=O)Cn1ncc2c([nH]c3ccc(C)cc32)c1=O)c1ccccc1C`, the “activity change, negative = inhibition” value was -6.95%.

For the compound `CCOC(=O)c1ccc(-c2ccc(C(=O)Nc3cccnc3)o2)cc1`, the Potency was 15.1 µM (active). Consider `CC(NS(=O)(=O)c1ccc(OCC(=O)N2CCCC2)cc1)c1ccccc1` (stereo not drawn), for which the “activity change, negative = inhibition” value is 2.33%.

Turning to `Cc1ccc2nc(/C(C#N)=C/c3ccc(-c4ccc(C(=O)OC(C)C)cc4)o3)[nH]c2c1`, the “activity change, negative = inhibition” value is -19.6%. On the same count and under the same terms, the same measure for `CCc1c(C)sc(NC(=O)C2c3ccccc3Oc3ccccc32)c1C(=O)OC(C)C`: 0.745%; for `CC1CCCN(Cc2c(O)ccc3c(=O)c(Oc4ccc(C(C)(C)C)cc4)c(C(F)(F)F)oc23)C1` (stereo not drawn): -0.574%. For `O=C(N/N=C\c1cc2c(cc1Cl)OCO2)c1ccc(Br)s1`, the “activity change, negative = inhibition” value is 0.0212%. As to `Cc1ccc(N2CCN(C(=O)CCc3c(C)nc4c(c3C)c(=O)n(C)c(=O)n4C)CC2)c(C)c1`, the “activity change, negative = inhibition” value was -0.374%. Still for that read-out and setting: the same measure for `CCN(CC(=O)NCCc1ccccc1)S(=O)(=O)c1ccc(C)cc1`: 0.229%. The same measure, in the same setting: then `Cc1cc[n+](-c2[nH]c(=O)sc2/C=N/NC(=O)c2ccccc2[O-])cc1C`, with 0.934%; and `Cn1cc(CCC(=O)NCc2ccc3c(c2)OCO3)c2ccccc21`, with -3.15%.
